The values that follow come from PubChem BioAssay AID1645857 (Buhrlage Lab, Dana-Farber Cancer Institute and Novartis …, 2021).

Screen size: about 47,000 compounds; about 1,400 (3%) were called active. Many of the other results were omitted from the sample, so actives are more common in it than they were. A number with no mark means an inactive call. Cut-off read from the data, not from the text of the source: active = inhibition above about 30%; inactive = the rest.

Ubiquitin carboxyl-terminal hydrolase 28 (Homo sapiens), sequence (Q96RU2 whole entry, looked up): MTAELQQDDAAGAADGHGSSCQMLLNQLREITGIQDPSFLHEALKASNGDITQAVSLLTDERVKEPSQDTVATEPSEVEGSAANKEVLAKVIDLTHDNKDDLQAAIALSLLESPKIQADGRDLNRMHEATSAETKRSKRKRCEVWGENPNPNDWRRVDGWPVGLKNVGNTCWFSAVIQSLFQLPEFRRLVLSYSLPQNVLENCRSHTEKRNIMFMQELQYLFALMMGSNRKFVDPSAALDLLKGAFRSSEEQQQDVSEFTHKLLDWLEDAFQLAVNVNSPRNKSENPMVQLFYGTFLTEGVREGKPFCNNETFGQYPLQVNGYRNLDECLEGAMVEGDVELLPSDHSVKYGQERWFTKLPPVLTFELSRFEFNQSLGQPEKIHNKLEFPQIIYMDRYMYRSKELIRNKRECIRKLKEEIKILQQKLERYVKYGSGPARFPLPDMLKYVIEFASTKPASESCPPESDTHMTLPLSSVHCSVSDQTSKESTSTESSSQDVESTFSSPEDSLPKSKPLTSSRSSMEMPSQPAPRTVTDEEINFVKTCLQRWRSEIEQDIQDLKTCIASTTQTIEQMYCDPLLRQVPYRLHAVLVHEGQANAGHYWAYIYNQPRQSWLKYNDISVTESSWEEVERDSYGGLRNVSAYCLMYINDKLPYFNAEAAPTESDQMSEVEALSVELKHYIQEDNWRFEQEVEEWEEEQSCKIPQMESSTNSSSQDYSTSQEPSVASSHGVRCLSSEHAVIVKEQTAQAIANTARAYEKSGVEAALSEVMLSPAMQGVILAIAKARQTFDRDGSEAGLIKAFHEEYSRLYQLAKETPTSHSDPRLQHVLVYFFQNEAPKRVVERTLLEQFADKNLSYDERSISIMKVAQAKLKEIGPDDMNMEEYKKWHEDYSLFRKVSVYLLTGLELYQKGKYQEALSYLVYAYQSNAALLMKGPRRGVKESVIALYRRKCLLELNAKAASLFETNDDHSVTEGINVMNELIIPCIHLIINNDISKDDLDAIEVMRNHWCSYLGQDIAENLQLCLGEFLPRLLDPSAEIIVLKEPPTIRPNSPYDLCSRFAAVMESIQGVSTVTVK

This experiment addresses Ubiquitin carboxyl-terminal hydrolase 28 (Homo sapiens) (UniProt Q96RU2). The experiment can be described thus: inhibitors of human USP28 deubiquitinase (AID 1645857). Conditions: purified USP28, Ub-rhodamine cleavage fluorescence, 30 min; at 25 µM; hits give high values.
For orientation: inhibition means the drop in the measured response relative to a control, in per cent. With `CC(C)C(=O)N1c2ncnn2C(c2ccc(Cl)cc2)CC1c1ccccc1` (stereo unspecified), the inhibition is -5.15%.

In the case of `O=C(c1cccnc1)N1CCN(c2cc(-c3ccccc3)[nH]n2)CC1`, the inhibition was 4.54%.

For `CSc1ccccc1NC(=O)c1ccc(N2CCCC2)nn1`, the inhibition was 3.05%.

Turning to `Cc1ccccc1NC(=O)c1ccc(-c2nc3cccnc3n(C3CCCC3)c2=O)cc1`, the inhibition was -11.7%.

`COc1ccc(C(=O)N2CCCN(c3ncccc3-c3nc(C)no3)CC2)cc1`: the inhibition is 5.18%.

For the compound `N#Cc1ccc(C(=O)N2CCN(c3cc(-c4ccccc4)[nH]n3)CC2)cc1`, the inhibition is -11%.

For the compound `COc1cccc(C2c3[nH]c4ccccc4c3C[C@@H]3C(=O)N(CCCn4ccnc4)CC(=O)N23)c1` (stereo partly specified), the inhibition was -0.857%.

Turning to `O=C(Cn1cccc(-c2nc(-c3ccccc3)no2)c1=O)Nc1ccccc1F`, the inhibition was 6.71%.

As for `O=C(NCCc1ccccc1)c1ccc2c(=O)nc3c(-c4ccccc4F)n[nH]n3c2c1`, the inhibition was -8.97%.

In the case of `COc1ccc2[nH]c3c(NCCCN4CCOCC4)ncnc3c2c1`, the inhibition was -8.4%.

`O=C1COC2(CCN(c3ncccn3)CC2)CN1Cc1cccc(F)c1`: the inhibition is -14.6%.

`c1ccc(-c2csc3ncnc(NC4CCCc5ccccc54)c23)cc1` (stereo unspecified): the inhibition is -4.83%.

For the compound `CCC(Cc1ccccc1)NS(=O)(=O)c1ccc2c(c1)NC(=O)CS2` (stereo unspecified), the inhibition was 37.3% (active).

Consider `O=C(NCc1ccc2c(c1)OCO2)c1cncc(NS(=O)(=O)c2ccc3c(c2)OCCO3)c1`, for which the inhibition is 4.62%.

Regarding `COc1ccccc1CCNC(=O)CCc1c(C)c2ccc(O)c(C)c2oc1=O`, the inhibition is 2.41%.

On to `COc1cc(NC(=O)c2noc3c2CCc2sccc2-3)cc(OC)c1`, for which the inhibition was 43.6% (active).

Turning to `COc1ccc(CNC(=O)c2ccccc2-c2ncc(-c3ccccc3)o2)cc1`, the inhibition is 21.9%.

Consider `CCc1ccc(-n2c(SC(CC)C(=O)NCCOC)nc3n[nH]c(C)c3c2=N)cc1` (stereo unspecified), for which the inhibition is -17.1%.

With `CC(C)=CCC(O)C1=CC(=O)c2c(O)ccc(O)c2C1=O` (stereo unspecified), the inhibition is 93.4% (active).

As for `Cc1cc(-c2nnc(SCC(=O)Nc3ccc(Br)c(C)c3)n2N)n[nH]1`, the inhibition is 38.4% (active).

As for `CCCCCCSc1ncnc2c1sc1nc(-c3ccccc3)c3c(c12)CC(C)(C)OC3`, the inhibition is -0.572%.

In the case of `CN(C)C(=O)CN1CCC2(CC1)CN(Cc1ccccn1)C(=O)CO2`, the inhibition was 8.76%.

Consider `CC(C)CN1C[C@@]23CN(C(=O)NCCc4ccc(F)cc4)C[C@@H](C[C@@H]2S1(=O)=O)O3`, for which the inhibition was 32.3% (active).

With `CC(C)Cc1nc2sc3c(NCc4ccco4)ncnc3c2c2c1CCC2`, the inhibition is 21.3%.

On to `CCc1cccc(NC(=O)C2CCN(c3ccncc3)CC2)c1`, for which the inhibition is 22%.

Regarding `Cc1cc(=O)[nH]c(C2CN(C(=O)c3cccc4c3OCCO4)CCO2)n1` (stereo unspecified), the inhibition was -1.67%.

In the case of `Clc1cc2nc(N3CCN(c4ccccn4)CC3)c3nncn3c2cc1Cl`, the inhibition is 36.5% (active).

As for `CC(C)c1cc(N2CCN(CCc3ccccc3)CC2)n2c(nc3ccccc32)c1C#N`, the inhibition was -23.5%.

Turning to `COC(=O)c1cccnc1-n1c(=O)c2cccnc2n(CC(=O)Nc2ccc(C)c(F)c2)c1=O`, the inhibition is -12.4%.

As to `COc1ccc(Oc2nc(C)c(-c3ccccc3)cc2C#N)cc1`, the inhibition is 13.9%.

Take `O=c1c2c(ncn2C2CCCC2)n(Cc2ccccc2)c(=O)n1Cc1ccccc1`: the inhibition was 6.37%.

With `COc1ccc(NC(=O)C2=C(C)Nc3ncnn3C2c2cccc(OCc3ccc(F)cc3)c2)c(OC)c1` (stereo unspecified), the inhibition was 46.2% (active).

As for `COc1ccc(OC)c(-n2c(CNC(=O)c3ccco3)nnc2SCC(=O)N2CCc3ccccc32)c1`, the inhibition was 0.00951%.

In the case of `COc1ccc(CCNC(=O)c2ccc3ccccc3c2)cc1OC`, the inhibition is 54.7% (active).

Consider `CC1CCc2c(sc3ncnc(OCc4cccc([N+](=O)[O-])c4)c23)C1` (stereo unspecified), for which the inhibition is 94.8% (active).

Take `CCC(C)[C@H](NS(=O)(=O)c1ccc(C)cc1)C(=O)N1CCC(C(=O)N[C@H](Cc2c[nH]c3ccccc23)C(=O)O)CC1` (stereo partly specified): the inhibition was -2.54%.

In the case of `O=C(Cc1nnc2c(-c3nc(C4CC4)no3)cccn12)Nc1ccccc1`, the inhibition is 11%.

Take `O=C(COc1ccccc1)N1CCc2[nH]nc(-c3ccccc3)c2C1`: the inhibition is 5.14%.

Regarding `O=C(COc1ccccc1)Nc1cnc(-c2cccc(Cl)c2)nc1`, the inhibition is 0.526%.

With `CN1CCN(S(=O)(=O)c2cccc(C(=O)Nc3cccc(S(N)(=O)=O)c3)c2)CC1`, the inhibition is 0.55%.

Take `CCOc1ccccc1OC(=O)c1cc(-c2cc(OC)c(OC)c(OC)c2)nc2ccccc12`: the inhibition is -10%.

For the compound `O=C(c1ccccn1)N1CCn2nc(-c3ccc4ccccc4c3)cc2C1`, the inhibition is 1.7%.

Take `O=C(Nc1ccc2c(c1)OCO2)c1sc2cc(Cl)ccc2c1Cl`: the inhibition was -10.3%.

As for `CC(C)NC(=O)c1csc(-c2ccc(N3CCCC3)nc2)n1`, the inhibition is -10%.

For the compound `C#CCOc1ccc(CN2CCc3nc(-c4cccnc4)[nH]c(=O)c3C2)cc1OC`, the inhibition was -1.43%.

For the compound `CC1CCN(S(=O)(=O)N2CCCC(C(=O)NC3CCN(Cc4ccccc4)CC3)C2)CC1` (stereo unspecified), the inhibition was -8.49%.

`Cc1ccc(NS(=O)(=O)c2cc3n(c2)CCN(C)C3=O)cc1`: the inhibition is -5.99%.

Consider `CCCOc1ccc(NC(=O)c2ccc(Br)cc2)c2cccnc12`, for which the inhibition is -10.2%.

Turning to `CC(NS(=O)(=O)c1ccc2c(c1)SCC(=O)N2)c1ccccc1` (stereo unspecified), the inhibition is 13%.

Consider `CS(=O)(=O)c1ccc(Oc2ncc(-c3cccs3)cn2)cc1`, for which the inhibition was 3.89%.

On to `COc1ccccc1-c1ccc2nnc(SCC(=O)Nc3ccc4c(c3)OCCO4)n2n1`, for which the inhibition was 3.38%.

Consider `CCOC(=O)c1cc2c(ccn2C)n1CC(=O)Nc1ccc2c(c1)OCCO2`, for which the inhibition was -34.6%.

As for `Cc1ccc(NC(=O)NCc2nnnn2-c2ccccc2)cc1C`, the inhibition was 5.32%.

As to `CCCN(CCC)CCNS(=O)(=O)c1ccc2c(c1)NC(=O)CCS2`, the inhibition was -7.06%.

Turning to `COc1ccc(/C=C/C(=O)Nc2ccc3c(c2)OCCO3)cc1Br`, the inhibition was 76.8% (active).

In the case of `O=C(c1ccccc1)N1CCC2(CC1)OCCCO2`, the inhibition is 4.41%.
